This test has as its system NCI-H1944. Description: normalised cell viability (NPI; 0 = phenylarsine oxide control, 1 = DMSO control) (fraction of DMSO control); NCI-H1944 is a non-small cell lung cancer line; higher = more viable cells (less compound toxicity). The settings on record: 6 days.
[1] abbreviates: glucocorticoid arm: hydrocortisone 2.75 uM co-treatment, compound 1 µM.
Setting [2] is: glucocorticoid arm: hydrocortisone 2.75 uM co-treatment, compound 5 µM.
The mark [3] stands for this setting: glucocorticoid arm: hydrocortisone 2.75 uM pre-treated 2 days and continued, compound 1 µM.
[4] abbreviates: glucocorticoid arm: hydrocortisone 2.75 uM pre-treated 2 days and continued, compound 5 µM.
The mark [5] stands for this setting: glucocorticoid arm: vehicle, compound 1 µM.
The mark [6] stands for this setting: glucocorticoid arm: vehicle, compound 5 µM.

Among the data in the supplement of paper PMC8285479 are normalised cell viability values, retold here.

Counter-ions that a name gives are not always drawn. ± gives the standard deviation of the averaged measurements. In all, about 1,900 compounds were measured (“normalised cell viability (NPI; 0 = phenylarsine oxide control, 1 = DMSO control)”: median about 1, lowest 2% from about 0.039 on). The sample as a whole holds a higher share of the lowest values than the screen did.
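Further: CTB read-out in 384-well plates, triplicate wells, NPI normalised per plate against 1 µM phenylarsine oxide (0) and 0.1% DMSO (1) controls.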

For the compound `CCCCCCCCCCCCCCCC(=O)OC(CC(=O)O)C[N+](C)(C)C` (racemic) [Palmitoyl-DL-Carnitine chloride], the normalised cell viability is, setting by setting: under setting [1], 1.02 ± 0.011; under setting [2], 0.975 ± 0.014; under setting [3], 1.013 ± 0.0058; under setting [4], 0.863 ± 0.28; under setting [5], 1.007 ± 0.0058; under setting [6], 1.02 ± 0.02.

`Cc1ccc(C(=O)c2cc(/C=C/C(=O)NO)n(C)c2)cc1`: the normalised cell viability runs as follows: under setting [1], 1 ± 0.022; under setting [2], 1.02 ± 0.02; under setting [3], 1 ± 0.021; under setting [4], 1.02 ± 0.017; under setting [5], 0.9928 ± 0.0048; under setting [6], 0.995 ± 0.022.

Take `CC(C=CC(=O)NO)=CC(C)C(=O)c1ccc(N(C)C)cc1` (stereo not given) [Trichostatin A (TSA)]: the normalised cell viability under setting [1] was determined as 0.0292 ± 0.0042; the normalised cell viability under setting [2] is -0.000733 ± 0.0048; the normalised cell viability under setting [3] was found to be 0.937 ± 0.098; the normalised cell viability under setting [4] amounted to 0.00269 ± 0.00055; the normalised cell viability under setting [5] was 0.00709 ± 0.0011; the normalised cell viability under setting [6] was 8.2e-05 ± 0.00089.

As for `CC(/C=C/C(=O)NO)=C\[C@@H](C)C(=O)c1ccc(N(C)C)cc1` [Trichostatin A], the normalised cell viability is, setting by setting: under setting [1], 2.17e-05 ± 0.00056; under setting [2], 0.000584 ± 0.0001; under setting [3], 0.00474 ± 0.0016; under setting [4], 0.00101 ± 0.0013; under setting [5], -0.000312 ± 0.00084; under setting [6], 0.000187 ± 0.00072.

For the compound `CN1CCC[C@@H]1c1cccnc1.Cc1ccc(C(=O)O[C@H](C(=O)O)[C@@H](OC(=O)c2ccc(C)cc2)C(=O)O)cc1` [(+)-Nicotine (+)-di-p-toluoyl tartrate], the normalised cell viability under setting [1] turned out to be 1.03 ± 0.015; the normalised cell viability under setting [2] is 1.02 ± 0.016; the normalised cell viability under setting [3] amounted to 1.03 ± 0.01; the normalised cell viability under setting [4] was determined as 1.03 ± 0.021; the normalised cell viability under setting [5] came out at 1.027 ± 0.0058; the normalised cell viability under setting [6] stood at 1.03 ± 0.015.

As for `CC1CN(S(=O)(=O)c2cccc3cnccc23)CCN1` (stereo not given), the normalised cell viability is 0.9777 ± 0.0078 under setting [1]; 0.966 ± 0.025 under setting [2]; 0.9933 ± 0.0051 under setting [3]; 1.01 ± 0.091 under setting [4]; 0.9757 ± 0.0074 under setting [5]; 0.9753 ± 0.0076 under setting [6].

On to `Oc1cc2c(c(Cl)c1O)CCNCC2c1ccccc1` (racemic) [(±)-6-Chloro-PB hydrobromide], for which the normalised cell viability runs as follows: under setting [1], 1.007 ± 0.0058; under setting [2], 1.04 ± 0.023; under setting [3], 1.03 ± 0.015; under setting [4], 1.05 ± 0.01; under setting [5], 1.02 ± 0.01; under setting [6], 1.02.

Turning to `O=C(c1ccc2c(c1)OCCO2)N1CCCCC1`, the normalised cell viability amounted to 1.005 ± 0.0092 under setting [1]; 1 ± 0.017 under setting [2]; 1.01 under setting [3]; 1 ± 0.017 under setting [4]; 0.9913 ± 0.0096 under setting [5]; 0.9947 ± 0.0021 under setting [6].

With `O=C1O/C(=C/Br)CCC1c1cccc2ccccc12` (stereo not given) [Bromoenol lactone], the normalised cell viability under setting [1] was determined as 1.02; the normalised cell viability under setting [2] stood at 1.02 ± 0.026; the normalised cell viability under setting [3] worked out at 1.01 ± 0.01; the normalised cell viability under setting [4] came to 1.02; the normalised cell viability under setting [5] stood at 0.998 ± 0.013; the normalised cell viability under setting [6] was found to be 1.01.

On to `CCOC(=O)C1=CN(Cc2ccccc2)C=C(C(=O)OCC)C1c1ccccc1`, for which the normalised cell viability turned out to be 0.995 ± 0.018 under setting [1]; 1.01 ± 0.026 under setting [2]; 1 ± 0.019 under setting [3]; 1.01 ± 0.021 under setting [4]; 0.993 ± 0.0059 under setting [5]; 1.003 ± 0.01 under setting [6].

As to `O=C(O)c1cc(O)c2ccc(Cl)cc2n1` [7-Chlorokynurenic acid], the normalised cell viability by setting is: under setting [1], 1.002 ± 0.0069; under setting [2], 0.974 ± 0.0072; under setting [3], 1.01 ± 0.015; under setting [4], 0.9873 ± 0.0046; under setting [5], 1.01 ± 0.01; under setting [6], 0.997 ± 0.0036.

In the case of `N=C(N)NCCCCN` [Agmatine sulfate], the normalised cell viability runs as follows: under setting [1], 1.017 ± 0.0058; under setting [2], 1 ± 0.025; under setting [3], 1.003 ± 0.0058; under setting [4], 1 ± 0.025; under setting [5], 0.986 ± 0.012; under setting [6], 0.997 ± 0.011.

For `CC(C)C[C@H](NC(=O)[C@H](Cc1ccccc1)NC(=O)c1cnccn1)B(O)O` [Bortezomib], the normalised cell viability is, setting by setting: under setting [1], 0.281 ± 0.011; under setting [2], 0.0356 ± 0.0084; under setting [3], 0.669 ± 0.035; under setting [4], 0.28 ± 0.054; under setting [5], 0.00407 ± 0.00064; under setting [6], 0.00157 ± 0.00063.

As for `CC(C)C[C@H](NC(=O)[C@@H](O)[C@H](N)Cc1ccccc1)C(=O)O` [Bestatin hydrochloride], the normalised cell viability runs as follows: under setting [1], 0.996 ± 0.0046; under setting [2], 1.02 ± 0.011; under setting [3], 0.989 ± 0.01; under setting [4], 1.02 ± 0.033; under setting [5], 0.979 ± 0.012; under setting [6], 0.9903 ± 0.0015.

Turning to `CC(C)C[C@H](NC(=O)[C@H](Cc1ccccc1)NC(=O)c1cnccn1)B(O)O` [Bortezomib (Velcade)], the normalised cell viability is, setting by setting: under setting [1], 0.352 ± 0.024; under setting [2], 0.0578 ± 0.0037; under setting [3], 0.677 ± 0.016; under setting [4], 0.351 ± 0.042; under setting [5], 0.00826 ± 0.0011; under setting [6], 0.000986 ± 0.0007.

Consider `CC(C)C[C@H](NC(=O)[C@H](O)[C@H](N)Cc1ccccc1)C(=O)O` [Epibestatin hydrochloride], for which the normalised cell viability came to 1.003 ± 0.0064 under setting [1]; 0.9953 ± 0.004 under setting [2]; 0.9977 ± 0.004 under setting [3]; 0.9947 ± 0.005 under setting [4]; 0.9957 ± 0.0067 under setting [5]; 1.007 ± 0.0058 under setting [6].

`C#C[C@]1(O)CC[C@H]2[C@@H]3CCC4=Cc5oncc5C[C@]4(C)[C@H]3CC[C@@]21C` [Danazol]: the normalised cell viability by setting is: under setting [1], 0.998 ± 0.001; under setting [2], 1 ± 0.021; under setting [3], 0.991 ± 0.022; under setting [4], 1.01 ± 0.027; under setting [5], 1.007 ± 0.0058; under setting [6], 1.013 ± 0.0058.

As for `C[C@]12CC[C@H](O)CC1=CC[C@@H]1[C@@H]2CC[C@]2(C)C(c3cccnc3)=CC[C@@H]12` [Abiraterone], the normalised cell viability is 1.043 ± 0.0058 under setting [1]; 1.18 ± 0.023 under setting [2]; 1.05 under setting [3]; 1.11 ± 0.025 under setting [4]; 0.848 ± 0.021 under setting [5]; 1.05 ± 0.011 under setting [6].

As for `O=C(NCCCNc1nc(Nc2cccc(NC(=O)N3CCCC3)c2)ncc1I)c1cccs1`, the normalised cell viability runs as follows: under setting [1], 0.9797 ± 0.0095; under setting [2], 0.993 ± 0.027; under setting [3], 0.9587 ± 0.0025; under setting [4], 1.05 ± 0.017; under setting [5], 0.71 ± 0.01; under setting [6], 0.3133 ± 0.0023.

Turning to `c1ccc2c(-c3cnn4cc(-c5ccc(N6CCNCC6)cc5)cnc34)ccnc2c1`, the normalised cell viability is, setting by setting: under setting [1], 1.043 ± 0.0058; under setting [2], 0.832 ± 0.14; under setting [3], 1.04 ± 0.01; under setting [4], 1.09 ± 0.021; under setting [5], 1.01 ± 0.011; under setting [6], 0.0214 ± 0.0048.

Regarding `Nc1ncnc2c1nc(Br)n2C1OC2COP(=O)(O)O[C@@H]2C1O` (stereo not given in full) [8-Bromo-cAMP sodium], the normalised cell viability reads like this: under setting [1], 0.9863 ± 0.004; under setting [2], 0.901 ± 0.017; under setting [3], 0.983 ± 0.001; under setting [4], 0.96 ± 0.016; under setting [5], 0.9617 ± 0.0067; under setting [6], 0.9647 ± 0.0093.

In the case of `Cc1nn(-c2ccccc2)c(C)c1C=NN1CCN(Cc2ccccc2)CC1`, the normalised cell viability worked out at 1.01 ± 0.01 under setting [1]; 0.991 ± 0.05 under setting [2]; 1.02 ± 0.011 under setting [3]; 0.9927 ± 0.0078 under setting [4]; 0.9987 ± 0.0023 under setting [5]; 0.996 ± 0.013 under setting [6].

Turning to `CNC(CC(=O)O)C(=O)O` [NMDA (N-Methyl-D-aspartic acid)], the normalised cell viability reads like this: under setting [1], 1.006 ± 0.0069; under setting [2], 1.03 ± 0.037; under setting [3], 1.01 ± 0.032; under setting [4], 1.01 ± 0.013; under setting [5], 1.003 ± 0.0058; under setting [6], 0.9973 ± 0.0025.

On to `FC(F)(F)c1cc(COC2CCCNC2c2ccccc2)cc(C(F)(F)F)c1` [L-733,060 hydrochloride], for which the normalised cell viability is, setting by setting: under setting [1], 0.9863 ± 0.0067; under setting [2], 0.843 ± 0.034; under setting [3], 1 ± 0.014; under setting [4], 0.993 ± 0.076; under setting [5], 0.9957 ± 0.0067; under setting [6], 0.928 ± 0.076.

For `N/C(=N\C(=O)c1nc(Cl)c(N)nc1N)NCc1ccccc1` [Benzamil hydrochloride], the normalised cell viability reads like this: under setting [1], 1.023 ± 0.0058; under setting [2], 1.04 ± 0.01; under setting [3], 1.03 ± 0.011; under setting [4], 1.05 ± 0.028; under setting [5], 0.9897 ± 0.0045; under setting [6], 1.02 ± 0.016.
